Records with an inconclusive call do not appear. Entries that show only a call come without a potency. Active and inactive are the calls of the source. Calls come from the whole dose curve; as a rule, active = well fitted curve in the direction sought with a large enough effect; inconclusive = small, poorly fitted or top-dose-only effect, or another doubt; inactive = no such curve, though single readings can be large; an effect the other way counts as inactive or inconclusive.
How the values were obtained:
[1] = target: Aldehyde dehydrogenase, mitochondrial (Homo sapiens) (UniProt P05091); test: qHTS for Inhibitors of the Aldehyde Dehydrogenase Family (ALDH2) Primary screen (AID 2061308); conditions: ALDH2 enzyme inhibition qHTS, 1536-well; series mostly up to 56 µM; note: nearly all actives have a fitted effect of over 55% in size
[2] = target: Retinaldehyde dehydrogenase 3 (Homo sapiens) (UniProt P47895); test: qHTS for Inhibitors of the Aldehyde Dehydrogenase Family (ALDH1A3) Primary screen (AID 2061315); conditions: ALDH inhibition qHTS; series mostly up to 56 µM

O=C(Nc1ccc(S(=O)(=O)Nc2ncc(-c3ccccc3)s2)cc1)c1ccc2ccccc2c1
Potency [1]: inactive
Potency [2]: inactive

O=C(O)c1ccc2c(c1)C(=O)N([C@H](Cc1ccc(Cl)cc1)C(=O)O)C2=O
Potency [1]: inactive
Potency [2]: inactive

Cc1cc2c(s1)c1cnn(Cc3c(C)cc(F)cc3C)c(=O)c1n2C
Potency [1]: inactive
Potency [2]: inactive

Cc1cc(C)n2ncc(C(=O)Nc3ccc(Br)cc3)c2n1
Potency [1]: inactive
Potency [2]: inactive

C(=C\c1cccs1)/c1cccnc1
Potency [1]: inactive
Potency [2]: inactive

Cc1cnc(-c2ccccc2C(C)C)nc1NC(C)c1ccc(-c2cccnc2)cc1 (centres undefined)
Potency [1]: inactive
Potency [2]: inactive

CCn1cnc2c(Nc3cc(F)cc(F)c3)nc(C(=O)COc3c(F)c(F)cc(F)c3F)nc21
Potency [1]: inactive
Potency [2]: inactive

O=Cc1nc(Nc2cc(F)cc(F)c2)nc(NC2CCCC2)n1
Potency [1]: inactive
Potency [2]: inactive

COc1cccc(CCN2C(=O)c3ccccc3NC2c2ccc(OC)c(COc3c(C)cc(NC(C)=O)cc3C)c2)c1 (centres undefined)
Potency [1]: inactive
Potency [2]: inactive

Cc1nc2ccc(Nc3nc(-c4ccncc4)nc4ccccc34)cc2s1
Potency [1]: inactive
Potency [2]: inactive

Cc1cccc(Nc2nc(NCCO)nc(N3CCCC3)n2)c1
Potency [1]: inactive
Potency [2]: inactive

O=C(OCC#CCSc1nnc(-c2cccc3ccccc23)o1)c1ccccc1
Potency [1]: inactive
Potency [2]: inactive

NC(=O)C1CCN(c2nc(-c3cccc(F)c3)cs2)CC1
Potency [1]: inactive
Potency [2]: inactive

CCOc1ccc(CCN(C)C(=O)c2cc3sccc3n2Cc2ccccc2)cc1OCC
Potency [1]: inactive
Potency [2]: inactive

N#Cc1ccc(-c2ccc(NC(=O)c3cccs3)cn2)cc1
Potency [1]: inactive
Potency [2]: inactive

COC(=O)[C@H](O)[C@H]1C(C)(C)[C@H](OC(C)=O)[C@@]2(O)C(=O)[C@]1(C)C1CC[C@]3(C)C(CC(=O)O[C@H]3c3ccoc3)[C@]13O[C@@H]32 (some centres undefined)
Potency [1]: inactive
Potency [2]: inactive

Cc1ccc(N[S+](=O)([O-])c2cc3c(cc2Cl)CCC(=O)N3)cc1Br
Potency [1]: inactive
Potency [2]: inactive

Cc1ccc(S(=O)(=O)Nc2cnccc2C(=O)Nc2nc(-c3ccccc3Cl)cs2)cc1
Potency [1]: inactive
Potency [2]: inactive

COc1ccc(NC(=O)C(OC(=O)CNC(=O)c2ccccc2)c2ccccc2)cc1Cl (centres undefined)
Potency [1]: inactive
Potency [2]: inactive

Cc1cc(C)nc(NC(=S)N2CCN(c3ncccn3)CC2)c1
Potency [1]: inactive
Potency [2]: inactive

N#Cc1nc(Nc2cc(F)cc(F)c2)c2ncn(CCCN3CCCC3)c2n1
Potency [1]: inactive
Potency [2]: inactive

Cn1c2cc(B(O)O)sc2c2cnn(Cc3ccc(F)cc3F)c(=O)c21
Potency [1]: inactive
Potency [2]: inactive

CCN(CC)CCCC(C)n1c(-c2ccccc2)nc2c(NC3CCCCC3)nc(C)nc21 (centres undefined)
Potency [1]: inactive
Potency [2]: inactive

O=C1CCCC2=C1C(c1ccccc1C(F)(F)F)N=C(Nc1nc3ccccc3o1)N2 (centres undefined)
Potency [1]: inactive
Potency [2]: inactive

CN(C(=O)c1cn2c(-c3ccc(C(F)(F)F)cc3)cnc2cn1)c1ccc(C#N)cc1
Potency [1]: inactive
Potency [2]: inactive

CC(C)(C)OC(=O)N1CCN(c2ccc(NCc3nnc(-c4ccc(C#N)cc4)o3)cc2)CC1
Potency [1]: inactive
Potency [2]: inactive

Cc1nc(C)c2c(n1)N(Cc1ccc(-c3ccccc3-c3nn[nH]n3)cc1)C(=O)CC2
Potency [1]: inactive
Potency [2]: inactive

C=C(C)c1cc2c(s1)c1cnn(Cc3ccccc3F)c(=O)c1n2C
Potency [1]: inactive
Potency [2]: inactive

Cc1cn(-c2cccc(NC(=O)c3ccc(C)c(Nc4nccc(-c5cccnc5)n4)c3)c2)cn1
Potency [1]: inactive
Potency [2]: inactive

O=C1CCc2cc(S(=O)(=O)Nc3cccc(-c4ccccc4)c3)ccc2N1
Potency [1]: inactive
Potency [2]: inactive

O=C(O)c1sc2c(c1-c1nc3ccccc3s1)CCNC2
Potency [1]: inactive
Potency [2]: inactive

c1nc(OCc2cnc[nH]2)c2cc(-c3ccc4c(c3)OCO4)ccc2n1
Potency [1]: inactive
Potency [2]: inactive

CNc1oc(-c2cccc3ncccc23)nc1C#N
Potency [1]: inactive
Potency [2]: inactive

FC(F)(F)c1cccc(N2CCN(C(=S)Nc3cc(C(F)(F)F)ccn3)CC2)c1
Potency [1]: inactive
Potency [2]: inactive

CSc1ccc(-c2cncc(NC(=O)c3cccs3)c2)cc1
Potency [1]: inactive
Potency [2]: inactive

Cc1cc2c(s1)c1cnn(Cc3cc(F)c(F)c(F)c3F)c(=O)c1n2C
Potency [1]: inactive
Potency [2]: inactive

O=S(=O)(c1ccc2c(c1)OCCO2)N1CCN(S(=O)(=O)c2c(F)cccc2F)CC1
Potency [1]: inactive
Potency [2]: inactive

Cn1c2cc(B(O)O)sc2c2cnn(Cc3c(F)cccc3Cl)c(=O)c21
Potency [1]: inactive
Potency [2]: inactive

Cc1cc(C)nc(NC(=S)N2CCN(c3cnc4nccn4c3)CC2)c1
Potency [1]: inactive
Potency [2]: inactive

O=C1c2ccccc2C(=O)N1c1cccc(Cl)c1
Potency [1]: inactive
Potency [2]: inactive

O=C(NCc1ccc(Cl)c(Cl)c1)Nc1nnc(-c2ccncc2)s1
Potency [1]: inactive
Potency [2]: inactive

Cc1ccc(NS(=O)(=O)c2ccc3[nH]c(=O)[nH]c3c2)cc1C
Potency [1]: inactive
Potency [2]: inactive

Cc1ccc(OCCn2c(CCN[S+](=O)([O-])C3CCCCC3)nc3ccccc32)cc1
Potency [1]: inactive
Potency [2]: inactive

Cc1c(Cl)cccc1S(=O)(=O)Nc1nc(NCCc2ccccc2)nc2c1CN(Cc1ccccc1)CC2
Potency [1]: inactive
Potency [2]: inactive

COc1ccc(NC(=O)c2[nH]c(C)c(C(C)=O)c2C)cc1[S+](=O)([O-])Nc1ccccc1C#N
Potency [1]: inactive
Potency [2]: inactive

CCN(CC)CCCCn1c(-c2ccccc2)nc2c(NCCOC)nc(C)nc21
Potency [1]: inactive
Potency [2]: inactive

Cc1nc(N2CCOCC2)c2nc(-c3ccccc3)n(CC(C)(C)CN(C)C)c2n1
Potency [1]: inactive
Potency [2]: inactive

Cc1cccc(-c2ccc3ncnc(N(C)Cc4ccco4)c3c2)c1
Potency [1]: inactive
Potency [2]: inactive

S=C(NCCCc1cnc[nH]1)NCCCN(Cc1ccc(Cl)cc1)c1ccc(Br)cn1
Potency [1]: inactive
Potency [2]: inactive

Cc1ccc(-c2ccc(=O)n(C(C)C)n2)cc1
Potency [1]: inactive
Potency [2]: inactive

Fc1cccc(CNc2ncnc3ccc(-c4ccoc4)cc23)c1
Potency [1]: inactive
Potency [2]: inactive

Cc1cc(C)nc(NC(=S)N2CCN(c3nccc4ccsc34)CC2)c1
Potency [1]: inactive
Potency [2]: inactive

O=C1c2ccccc2C(=O)N1Cc1ccccn1
Potency [1]: inactive
Potency [2]: inactive

Cc1cc2c(s1)c1cnn(Cc3c(Cl)cccc3Br)c(=O)c1n2C
Potency [1]: inactive
Potency [2]: inactive

COc1cccc(C2c3c(ncn(Cc4cccs4)c3=N)Oc3ccc4ccccc4c32)c1 (centres undefined)
Potency [1]: inactive
Potency [2]: inactive

CNc1nnc(-c2cccc3ccccc23)o1
Potency [1]: inactive
Potency [2]: inactive

Cc1cc2c(s1)c1cnn(Cc3cc(F)cc(F)c3)c(=O)c1n2C
Potency [1]: inactive
Potency [2]: inactive

O=[S+]([O-])(Nc1ccccc1)c1ccc(NCc2cccc(C(F)(F)F)c2F)cc1
Potency [1]: inactive
Potency [2]: inactive

Cc1cc2c(s1)c1cnn(Cc3ccc(Cl)cc3)c(=O)c1n2C
Potency [1]: inactive
Potency [2]: inactive

CC/C=C/CC1=C(CCCCC(CCC(=O)O)OC(C)=O)CCC1=O (centres undefined)
Potency [1]: inactive
Potency [2]: inactive

C[C@@H]1CN(S(=O)(=O)c2c(F)cccc2F)CCN1S(=O)(=O)c1ccc2c(c1)OCCO2
Potency [1]: inactive
Potency [2]: inactive

CCCn1c(C)nc2c(N3CCC(N4CCN(C)CC4)CC3)nc(C)nc21
Potency [1]: inactive
Potency [2]: inactive

COc1cccc(-c2ccc(=O)n(CC(=O)NCCc3ccccc3)n2)c1
Potency [1]: inactive
Potency [2]: inactive

O=C1CN(S(=O)(=O)c2c(F)cccc2F)CCN1S(=O)(=O)c1ccc2c(c1)OCCO2
Potency [1]: inactive
Potency [2]: inactive

CCC1CCCN(C(=O)CC(c2ccc3c(c2)OCO3)c2c(O)cc(OC)cc2OC)C1 (centres undefined)
Potency [1]: inactive
Potency [2]: inactive

Cc1cccc(CNc2nc(-c3ccccc3C(C)C)ncc2C)c1
Potency [1]: inactive
Potency [2]: inactive

Cc1ccc(S(=O)(=O)Nc2cccnc2C(=O)Nc2nc(-c3ccccc3)cs2)cc1
Potency [1]: inactive
Potency [2]: inactive

CC(C)(C)OC(=O)NCCOCCOCCOc1ccc(-c2no[n+]([O-])c2C#N)cc1
Potency [1]: inactive
Potency [2]: inactive

O=C(COc1ccc(F)cc1)NCCc1nc2ccccc2[nH]1
Potency [1]: inactive
Potency [2]: inactive

C[C@H]1CN(S(=O)(=O)c2c(F)cccc2F)CCN1S(=O)(=O)c1ccc2c(c1)OCCO2
Potency [1]: inactive
Potency [2]: inactive

Cc1cc2c(s1)c1cnn(Cc3ccc(C(=O)O)cc3)c(=O)c1n2C
Potency [1]: inactive
Potency [2]: inactive

O=S(=O)(c1ccc(Cl)cc1)N1CCN(S(=O)(=O)c2ccc3c(c2)OCCO3)CC1
Potency [1]: inactive
Potency [2]: inactive

O=c1c2ccccc2nc2sc(Nc3cccc(-c4ccncc4)c3)nn12
Potency [1]: inactive
Potency [2]: inactive

N#Cc1nc(NCC(F)F)c2ncn(-c3cc(F)cc(F)c3)c2n1
Potency [1]: inactive
Potency [2]: inactive

Fc1cc(Nc2nc(-c3ccncc3)nc3ccccc23)ccc1-c1cccc(OC(F)(F)F)c1
Potency [1]: inactive
Potency [2]: inactive

NC(N)=NCCC[C@H](NC(=O)CNC(=O)c1ccccc1)C(=O)Nc1cc(C(F)(F)F)ccc1Cl
Potency [1]: inactive
Potency [2]: inactive

Cc1ccsc1CNc1ncnc2ccc(-c3ccc4c(c3)OCO4)cc12
Potency [1]: inactive
Potency [2]: inactive

COc1ccc(OC)c(C2=Nn3c(nnc3-c3ccc(OC)c(OC)c3)SC2)c1
Potency [1]: inactive
Potency [2]: inactive

O=[S+]([O-])(/C=C/c1nc(Nc2cc(F)cc(F)c2)c2ncn(CC(F)F)c2n1)c1ccccc1
Potency [1]: inactive
Potency [2]: inactive

O=C(Nc1ccccc1)Nc1ccccc1
Potency [1]: inactive
Potency [2]: inactive

Cc1ccc(-c2cc(C(=O)Nc3ccccc3Cl)c3ccccc3n2)cc1C
Potency [1]: inactive
Potency [2]: inactive

COc1ccc2ncnc(NCC3CCCO3)c2c1-c1ccc2c(c1)OCO2 (centres undefined)
Potency [1]: inactive
Potency [2]: inactive

CCNC(=O)c1ccc(-c2ccc3ncnc(NCc4nc(C)cs4)c3c2)o1
Potency [1]: inactive
Potency [2]: inactive

Cc1cc(-c2cc(O)ccc2Cl)cc2nnc(Nc3ccc(OCCN4CCCC4)cc3)nc12
Potency [1]: inactive
Potency [2]: inactive

COc1ccc(Cn2ncc3c4sc(C)cc4n(C)c3c2=O)cc1
Potency [1]: inactive
Potency [2]: inactive

Cc1cc(C)n2ncc(C(=O)Nc3ccc(S(C)(=O)=O)cc3)c2n1
Potency [1]: inactive
Potency [2]: inactive

Cc1cnc(-c2ccccc2C(C)C)nc1NCc1cccnc1
Potency [1]: inactive
Potency [2]: inactive

— PubChem BioAssay (NCATS)
